Counter-ions that a name gives are not always drawn. ± gives the standard deviation.

This experiment has as its system Jurkat. The experiment is described as follows: cell count relative to DMSO control (fraction of control); higher = more cells (less growth inhibition). Particulars: 48 h.
In turn, `CO/N=C(\C(=O)N[C@@H]1C(=O)N2C(C(=O)O)=C(COC(N)=O)CS[C@H]12)c1ccco1` [Cefuroxime·Na] (concentration: 25 µM) showed a cell count of 0.945 ± 0.051. Take `CC1(C)C[C@@H]1C(=O)N/C(=C\CCCCSC[C@H](N)C(=O)O)C(=O)O` [Cilastatin·Na] (concentration: 25 µM): the cell count came to 1.03 ± 0.092. In turn, `CC1(C)O[C@@H]2C[C@H]3[C@@H]4C[C@H](F)C5=CC(=O)C=C[C@]5(C)[C@H]4[C@@H](O)C[C@]3(C)[C@]2(C(=O)CO)O1` [Flunisolide] (concentration: 2.5 µM) showed a cell count of 0.893 ± 0.11. Take `COC(=O)N[C@H](C(=O)N[C@@H](Cc1ccccc1)[C@@H](O)CN(Cc1ccc(-c2ccccn2)cc1)NC(=O)[C@@H](NC(=O)OC)C(C)(C)C)C(C)(C)C` [Atazanavir] (concentration: 25 µM): the cell count came to 0.658 ± 0.054. `C[C@@H](O)[C@H]1C(=O)N2C(C(=O)O)=C(S[C@@H]3CN[C@H](C(=O)N(C)C)C3)[C@H](C)[C@H]12` [Meropenem] (concentration: 25 µM) displayed a cell count of 0.939 ± 0.078. The compound `Oc1ncnc2[nH]ncc12` [Allopurinol] (concentration: 25 µM) gave a cell count of 0.701 ± 0.13.

`C[N+](C)(C)CCOC(N)=O` [Carbachol (Carbamylcholine ) Chloride] (concentration: 25 µM) displayed a cell count of 1.13 ± 0.12.

In the case of `C=C(CC)C(=O)c1ccc(OCC(=O)O)c(Cl)c1Cl` [Ethacrynic Acid] (concentration: 25 µM), the cell count was determined as 0.453 ± 0.058. For `O=C(O)c1cccnc1` [Niacin (Known As Vitamin B3, Nicotinic Acid And Vitamin Pp)] (concentration: 25 µM), the cell count turned out to be 0.426 ± 0.096. For `Nc1nc(Cl)nc2c1ncn2[C@@H]1O[C@H](CO)[C@@H](O)[C@@H]1F` [Clofarabine] (concentration: 25 nM), the cell count was found to be 0.26 ± 0.073. For the compound `Nc1nc(F)nc2c1ncn2[C@@H]1O[C@H](COP(=O)(O)O)[C@@H](O)[C@@H]1O` [Fludarabine Phosphate] (concentration: 2.5 µM), the cell count stood at 0.378 ± 0.024.

Consider `Clc1cccc(Cl)c1NC1=NCCN1` [Clonidine·HCl] (concentration: 25 µM), for which the cell count stood at 0.224 ± 0.083. The result for `CCC(=O)NCC[C@@H]1CCc2ccc3c(c21)CCO3` [Ramelteon] (concentration: 25 µM) reads 0.926 ± 0.11.
